In PubChem BioAssay:
The source made the active and inactive calls.

Assay: JC-1 mitochondrial signal, unstimulated adipocytes – cell-based, JC-1 fluorescence, 3T3-L1 adipocytes, 24 h, 100 nL compound, profiling panel (AID 1168); note: test concentration not given here
Conditions: JC-1 mitochondrial fluorescence, higher = more signal, called active from +8 up or from −8 down

| Structure (SMILES) | z-score |
| --- | --- |
| C=C(COC)/C(=C/C[C@@H](OC(C)=O)c1ccc(CO)o1)c1cnc2ccccc2c1 | -0.306 (inactive) |
| COc1ccc(C#Cc2ccc3c(c2)[C@]2(C(=O)N3)[C@H](c3ccccc3OCCO)N3[C@H](c4ccccc4)[C@H](c4ccccc4)OC(=O)[C@H]3[C@@H]2C(=O)O)cc1 | 2.54 (inactive) |
| COc1ccc([Si](C)(C)[C@@H]2[C@@H](CC(=O)N3Cc4ccccc4C[C@H]3CO)O[C@]3(C(=O)N(C)c4c(Br)cc(C)cc43)[C@H]2C)cc1 | 0.596 (inactive) |
| C=C(CCCC)C(=O)CC[C@@H](OC(=O)c1cccnc1)c1ccc(CO)o1 | -0.123 (inactive) |
| Cc1ccc(S[C@]2(C(=O)NCC(C)C)CC(=O)N(Cc3cc(C(F)(F)F)cc(C(F)(F)F)c3)[C@@H]2c2ccc(CO)cc2I)cc1 | -0.3 (inactive) |
| CO[C@H]1O[C@H](CO)[C@@H](OC(=O)Nc2ccc(Br)cc2)[C@H](OC(=O)c2cc3ccccc3[nH]2)[C@H]1OC(=O)c1cc2ccccc2[nH]1 | 2.37 (inactive) |
| CCc1oc(CC[C@@H](CO)NC(=O)NCCn2cc(C3(O)CCCCC3)nn2)c(C(=O)OC)c1C(=O)OC | -0.0732 (inactive) |
| COc1ccc(C(=O)Nc2ccc(CN3C(=O)[C@@]4(O[C@@H](CCn5cc([C@H](O)c6ccccc6)nn5)[C@H]([Si](C)(C)c5ccc(OC)cc5)[C@H]4C)c4ccccc43)cc2)cc1 | 1.17 (inactive) |
| Cc1ccc(C(C)CC(O)C2C=CC3C(=O)N(c4ccccc4)C(=O)C3N2Nc2ccc([N+](=O)[O-])cc2)o1 (stereo unspecified) | -2.12 (inactive) |
| COCCCNC(=O)[C@@]1(Cc2ccccc2N=[N+]=[N-])N=C(c2ccc(OCCCO)cc2)O[C@H]1c1ccccc1N=[N+]=[N-] | 0.221 (inactive) |
| COCCOC(=O)N1C(=O)[C@@]2(c3cc(C#Cc4ccc(OC)cc4)ccc31)[C@H](c1ccccc1OCCO)N1[C@H](c3ccccc3)[C@H](c3ccccc3)OC(=O)[C@H]1[C@@H]2C(=O)N1CCN(c2ncccn2)CC1 | 2.41 (inactive) |
| COc1cc2c(cc1OC)CN(C(=O)[C@H]1[C@@H]3C(=O)O[C@@H](c4ccccc4)[C@@H](c4ccccc4)N3[C@@H](c3ccc(O)cc3)[C@]13C(=O)Nc1ccc(C#CC4=CCCCC4)cc13)CC2 | 2.83 (inactive) |
| CCCCc1cn(C[C@H](Cc2ccccc2)NC(=O)N[C@H](CO)CCc2oc(C(C)=O)c(C(=O)OC)c2C(=O)OC)nn1 | 0.273 (inactive) |
| CN(C)C(=O)[C@]1(Cc2ccccc2N=[N+]=[N-])N=C(c2ccc(OCCCO)cc2)O[C@@H]1c1ccccc1 | 0.6 (inactive) |
| C=CCNC(=O)[C@@H]1[C@H]2C(=O)O[C@H](c3ccccc3)[C@H](c3ccccc3)N2[C@H](c2ccc(OCCO)cc2)[C@@]12C(=O)Nc1ccc(C#CCCO)cc12 | 0.0466 (inactive) |
| [N-]=[N+]=NCc1ccccc1C[C@]1(C(=O)N2CCOCC2)N=C(c2ccc(OCCCO)cc2)O[C@H]1c1ccccc1N=[N+]=[N-] | -0.817 (inactive) |
| C=CCNC(=O)[C@H]1[C@@H]2C(=O)O[C@@H](c3ccccc3)[C@@H](c3ccccc3)N2[C@@H](c2ccc(OCCO)cc2)[C@]12C(=O)Nc1ccc(C#CC3=CCCCC3)cc12 | 2.5 (inactive) |
| COC(=O)[C@@]1(Cc2ccc(OC)cc2)[C@H]2c3cc(C(=O)N4CCCC4)n(Cc4ccccc4)c3C[C@H]2CN1C(=O)c1ccccc1 | -1.07 (inactive) |

| Structure (SMILES) | z-score |
| --- | --- |
| CCCC[C@@H]1C[C@H]1[C@@H](NC(=O)c1ccco1)c1ccc(C(=O)OC)cc1 | -2.2 (inactive) |
| C=CCOC(=O)[C@H]1[C@@H]2C(=O)O[C@@H](c3ccccc3)[C@@H](c3ccccc3)N2[C@@H](c2ccc(OCCOC(=O)[C@H]3C[C@H]4C(=O)N[C@@H](CC(C)C)C(=O)N4[C@H]3c3ccc(O)cc3)cc2)[C@]12C(=O)Nc1ccc(I)cc12 | -0.804 (inactive) |
| COC(=O)c1c(CC[C@@H](CO)NC(=O)N[C@@H](C)Cn2cc(C3(O)CCCCC3)nn2)oc(C(C)=O)c1C(=O)OC | 1.17 (inactive) |
| CC(C)N1C(=O)[C@@]2(Cc3ccccc31)c1ccccc1C(=O)N(C1CCCCC1)[C@H]2c1ccc(CO)cc1 | 0.327 (inactive) |
| CN(C)CCCNC(=O)[C@@]1(c2ccc([N+](=O)[O-])cc2)CC(=O)N(C2CCCCC2)[C@@H]1c1ccc(CO)cc1I | 0.499 (inactive) |
| CCOC(=O)C[C@H]1[C@H](OC(=O)c2ccc(C(=O)c3ccccc3)cc2)[C@@H](NC(=O)c2ccc(-c3ccccc3)cc2)c2cc(OCCCO)ccc2N1C(=O)c1ccccc1 | -0.136 (inactive) |
| C=CCNC(=O)[C@@H]1[C@H]2C(=O)O[C@H](c3ccccc3)[C@H](c3ccccc3)N2[C@H](c2ccc(OCCO)cc2)[C@@]12C(=O)Nc1ccc(C#Cc3ccc(OC)cc3)cc12 | 1.05 (inactive) |
| O=C1O[C@H](c2ccccc2)[C@H](c2ccccc2)N2[C@H]1[C@@H](C(=O)N1CCN(c3ncccn3)CC1)[C@]1(C(=O)Nc3ccc(C#CC4=CCCCC4)cc31)[C@H]2c1ccc(O)cc1 | 1.44 (inactive) |
| O=C1OCCC/C=C\[C@H]2OC34C=CCN(c5ccc6ccccc6c5)C(=O)[C@H]3N(CCCCCCO)C(=O)[C@@H]4C12 (stereo partly specified) | 0.4 (inactive) |
| C#CCN(CC=C(C)C)[C@H](CO)c1ccccc1 | 0.27 (inactive) |
| C=C(CCCC)C(=O)CC[C@H](OC(C)=O)c1cccc(OCCO)c1 | 0.906 (inactive) |
| COCCOC(=O)N1C(=O)[C@@]2(c3cc(C#Cc4ccc(OC)cc4)ccc31)[C@H](C(N)=O)[C@H]1C(=O)O[C@H](c3ccccc3)[C@H](c3ccccc3)N1[C@@H]2c1ccccc1OCCO | 2.99 (inactive) |
| COc1ccc(C(=O)Nc2cccc(CN3C(=O)[C@]4(O[C@H](CCO)[C@@H]([Si](C)(C)c5ccc(OC)cc5)[C@@H]4C)c4ccccc43)c2)cc1 | -1.37 (inactive) |
| Cc1ccc(S[C@]2(C(=O)NCC(F)(F)F)CC(=O)N(C(C)C)[C@@H]2c2ccc(CO)cc2I)cc1 | -0.374 (inactive) |
| COC(=O)[C@@]1(Cc2ccc(OC)cc2)[C@H]2c3cc(C(=O)N(C)C)n(CCN4CNCC4=O)c3C[C@H]2CN1C(=O)c1ccccc1 | 0.489 (inactive) |
| COCCOC(=O)N1C(=O)[C@@]2(c3cc(C#CCNC(N)=O)ccc31)[C@H](C(=O)NC[C@H](O)c1ccccc1)[C@H]1C(=O)O[C@H](c3ccccc3)[C@H](c3ccccc3)N1[C@@H]2c1ccccc1OCCO | 0.749 (inactive) |
| CC(C)(C)OC(=O)CC[C@]1(C(=O)O)N=C(c2ccc(OCCCO)cc2)O[C@H]1c1ccccc1N=[N+]=[N-] | 0.328 (inactive) |
| O=C1C2C=CC(C(O)C(c3ccccc3)c3ccccc3)N(n3cnnc3)C2C(=O)N1Cc1ccccc1 (stereo unspecified) | -1.26 (inactive) |
